This passage reports growth results from PubChem BioAssay (NCI).

Values joined by “and” are separate entries in the source; they are usually repeats but may differ in a detail not shown here. Equal values may be shown once. The panel holds about 83,000 compounds, 20% with a hit somewhere; the sample as a whole holds those more often.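 Compound tested at a single concentration for 48 hours in 96-well plates; a percent growth value below 10 was scored as active.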 Values without a mark were called inactive. Active and inactive are the calls of the source.

Assay in all cases: NCI-60 one-dose screen, 48 h (100 = growth as untreated, 0 = no growth, -100 = all killed)
Holding throughout (conditions): 10 µM unless noted

The test system of assay [1] is NCI-H23 lung.
Assay [2] relates to NCI-H226 lung.
The subject of assay [3] is NCI-H322M lung.
For assay [4], the system named is HOP-62 NSCLC.
Assay [5] relates to NCI-H460 lung.
Assay [6] has as its system HOP-92 NSCLC.
Assay [7] deals with NCI-H522 lung.
The subject of assay [8] is A549/ATCC NSCLC.
Assay [9] relates to 786-0 renal.
Assay [10] relates to COLO 205 colon.
Assay [11] relates to DU-145 prostate.
Assay [12] has as its system K-562 leukemia.
For assay [13], the system named is MALME-3M melanoma.
Assay [14] concerns MDA-MB-231 breast.
The subject of assay [15] is RXF 393 renal.
Assay [16] relates to SF-268 CNS.
In assay [17] the test system is SF-295 CNS.
For assay [18], the system named is SF-539 CNS.
For assay [19], the system named is UACC-257 melanoma.
The test system of assay [20] is M14 melanoma.

Take `O=[N+]([O-])c1cc(Cl)c(Cl)c([N+](=O)[O-])c1Cl`: the growth in assay [1] is 85.6%; in assay [2] it was 81.4%; in assay [3], 123%; in assay [4], 119%; in assay [5], 99.7%; in assay [6] it was 74.9%. The growth in assay [7] was -86.7% (active); in [8], 92.5%; in [9], 114%; in assay [10] it was -23.8% (active); in [11], 85.4%; in assay [12], 7.08% (active). Also, the growth in assay [13] was -26% (active); in assay [14], 91.8%; in assay [15], 55.5%; in assay [16], 84.2%; in [17] it was 134%; in [18], 103%. Further, the growth in [19] is 16.1%; in [20], 3.65% (active).
Turning to `CC1(C)N(Nc2ccccc2)C(=O)C2CCCN21` (stereo not given), the growth in assay [1] was 97.2%; in assay [2], 84.6%; in assay [3] it was 87.4%; in assay [4], 76.1%; in assay [5], 99.8%; in [6], 52.7%. Besides, the growth was 53.2% in assay [7]; 79.4% in [8]; 33.4% in assay [9]; 104% in assay [10]; 16.8% in assay [11]; 8.29% (active) in assay [12]. Moreover, the growth is 84.2% in assay [13]; 89.6% in [14]; 116% in [15]; 39.5% in [16]; 84.5% in assay [17]; 89.3% in [18]. In addition, the growth was 89.2% in assay [19] and 10% (active) in [20].
Turning to `C=CC[PH+](c1ccccc1)c1ccccc1.C=CC[PH+](c1ccccc1)c1ccccc1.[Pt+2].[S-]c1ncccn1.[S-]c1ncccn1`, the growth in assay [1] is 36.6%; in assay [2] it was 3.04% (active); in assay [3], 85.1%; in assay [4], 90.3%; in assay [5], 91.6%; in assay [6], -7.37% (active). Moreover, the growth is -46.1% (active) in assay [7]; 71.4% in assay [8]; 19.6% in [9]; -11.5% (active) in assay [10]; 35.5% in assay [11]; 5% (active) in [12]. Also, the growth is -10.8% (active) in assay [13]; 7.07% (active) in assay [14]; -77.6% (active) in [15]; 87.4% in assay [16]; 84.2% in [17]; 60.2% in assay [18]. Besides, the growth in [19] is 66.7%; in assay [20], 1.19% (active).
For `O=[N+]([O-])c1cc(Cl)c(Cl)cc1Cl`, the growth in [1] was 105% and 107%; in [2] it was 114% and 108%; in [3] it was 116% and 123%; in assay [4], 112% and 107%; in [5] it was 110% and 108%; in assay [6], 110%. Also, the growth in assay [7] is 134% and 110%; in assay [8] it was 88.7% and 111%; in assay [9] it was 111% and 112%; in assay [10] it was 117% and 106%; in assay [11], 111% and 121%; in [12] it was 114% and 110%. Also, the growth in assay [13] was 115% and 126%; in assay [14], 99.7% and 124%; in assay [15], 142% and 111%; in assay [16], 105% and 114%; in [17], 97.8% and 112%; in assay [18], 82.4% and 102%. In addition, the growth in [19] was 80.1% and 111%; in [20], 102% and 114%.
For `CCN1C(=O)NC(=O)C(C)(N2C(=O)c3c(F)c(F)c(F)c(F)c3C2=O)C1=O` (stereo not given), the growth was 32.3% in assay [1]; 105% in assay [2]; 96.7% in assay [3]; 101% in [4]; 22.8% in assay [5]; -42.6% (active) in assay [6]. The growth was -76.6% (active) in assay [7]; 43.1% in assay [8]; 37.4% in assay [9]; -51.4% (active) in [10]; 31.9% in assay [11]; -71.2% (active) in assay [12]. The growth in [13] was -39.6% (active); in assay [14], 9.99% (active); in assay [15] it was -63.8% (active); in [16] it was 5.09% (active); in [17] it was 84.1%; in assay [18] it was 18.6%. In addition, the growth in assay [19] is 38.5%; in assay [20] it was 24.4%.
Turning to `C[N+]1(CC#CC[N+]2(C)CCCC2)CCCC1`, the growth in assay [1] is 111%; in [2], 91.1%; in [3] it was 99.8%; in [4] it was 105%; in assay [5], 106%; in assay [6], 90.6%. Also, the growth is 99.5% in assay [7]; 107% in [8]; 99.2% in [9]; 103% in assay [10]; 106% in assay [11]; 106% in [12]. The growth was 99% in assay [13]; 102% in assay [14]; 103% in assay [15]; 95.9% in assay [16]; 98.6% in assay [17]; 105% in assay [18]. Also, the growth in assay [19] is 105%; in [20] it was 103%.
As to `O=C(O)C(O)c1ccc(Cl)cc1` (stereo not given), the growth in assay [1] was 99.1% and 107%; in assay [2] it was 97% and 103%; in [3], 101% and 118%; in assay [4] it was 107%; in assay [5] it was 106% and 114%; in [6], 112%. Besides, the growth in assay [7] was 100% and 88.1%; in [8] it was 107% and 95.6%; in assay [9], 97.6% and 96.7%; in assay [10] it was 106% and 116%; in [11], 112% and 109%; in [12], 118%. Further, the growth is 110% and 102% in assay [13]; 96.8% and 119% in assay [14]; 88.5% and 122% in [15]; 110% and 101% in assay [16]; 101% and 116% in [17]; 97.5% and 118% in assay [18]. The growth in assay [19] was 109% and 91.8%; in assay [20] it was 99.9% and 104%.
